# In PubChem BioAssay AID1851 (National Center for Advancing Translational Sciences (NCATS), 2009):
# Screen size: about 16,000 compounds; about 4,000 (25%) were called active. About 26% were inconclusive and are not listed. Not all results are given here. A number with no mark means an inactive call. The call rests on the fitted dose curve; in most records, active means well fitted curve in the direction sought with a large enough effect; inconclusive means small, poorly fitted or top-dose-only effect, or effect the other way; inactive means no such curve, though single readings can be large or run the other way.
# Molecular target: Cytochrome P450 2C9 (Homo sapiens) (UniProt P11712)
# Sequence (P11712 whole entry, looked up): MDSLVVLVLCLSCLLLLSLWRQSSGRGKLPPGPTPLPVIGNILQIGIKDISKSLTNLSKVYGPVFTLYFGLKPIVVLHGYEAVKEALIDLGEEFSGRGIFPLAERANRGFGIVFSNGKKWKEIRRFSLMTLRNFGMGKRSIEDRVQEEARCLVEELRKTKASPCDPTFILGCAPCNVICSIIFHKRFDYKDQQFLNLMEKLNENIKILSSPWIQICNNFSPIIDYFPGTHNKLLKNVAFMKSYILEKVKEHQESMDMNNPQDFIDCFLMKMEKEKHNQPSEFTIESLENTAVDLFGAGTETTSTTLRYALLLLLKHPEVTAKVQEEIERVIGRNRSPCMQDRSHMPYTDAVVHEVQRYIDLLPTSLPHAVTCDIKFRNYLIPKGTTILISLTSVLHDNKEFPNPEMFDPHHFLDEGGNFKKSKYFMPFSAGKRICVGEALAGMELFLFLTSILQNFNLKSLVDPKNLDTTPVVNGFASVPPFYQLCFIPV
# Assay: Cytochrome panel assay with activity outcomes
# Conditions: recombinant CYP, pro-luciferin dealkylation, luminescence, p450-cyp2c9; series mostly up to 57.1 µM; activity, negative = inhibition: at the top concentration
# On the % scale 0 is the no-effect control and ±100 the full control effect.
Structure (SMILES),"activity, negative = inhibition",AC50
CC(=O)NCCc1c[nH]c2ccc(O)cc12,-8.66%,
CSc1n[nH]c(-c2sccc2OCc2ccc(C)cc2)n1,,5.01 µM (active)
COc1cc(OC)c2cc(-c3ccncc3)cnc2c1,-9.27%,
CO[C@@H]1COC(=O)[C@H](COCc2ccccc2)NC(=O)C/C=C\[C@@H](C)[C@H](OC)COC(=O)[C@@H](C)NC(=O)C/C=C\[C@H]1C,-22.8% [at 11.4 µM],
CN(C)c1nccc(N(Cc2ccccc2)Cc2ccccc2)c1C#N,,2.24 µM (active)
COC(=O)c1cc(OC)c(OC)cc1NC(=S)N1CCCCC1,-15.7%,
S=c1nc[nH]c2c1ncn2Cc1ccco1,1.4% [at 11.4 µM],
CCOC(=O)c1cc(C(=O)OCC)cc(-n2cc(O)c(C(=O)OCC)n2)c1,-29.4%,
O=C1NC(c2ccccc2)=NC1(NS(=O)(=O)c1ccccc1)C(F)(F)F (stereo not given),-1.05%,
CCC(=O)c1ccc(OCC(O)CN2CCCCC2)cc1 (stereo not given),0.273%,
COC(=O)C(Cc1ccc(OC(=O)c2ccc(Cl)cc2)cc1)N1Cc2ccccc2C1=O (stereo not given),,3.16 µM (active)
O=C(CCN1C(=O)C2C3C=CC(C3)C2C1=O)Nc1c(F)cccc1F (stereo not given),-21.6%,
CCOC(=O)N1CCC(NC(=O)CS(=O)(=O)Cc2nc(-c3cccc(OC)c3)oc2C)CC1,,25.1 µM (active)
COc1cc(OC)cc(C(=O)NC(=S)NCCc2ccccc2)c1,,2.82 µM (active)
CNC(=O)Oc1ccc2c(c1)[C@@]1(C)CCN(C)[C@@H]1N2C,,inactive
O=C(O)/C=C\C=C/c1ccc2c(c1)OCO2,-5.25% [at 11.4 µM],
CC(=O)N1CCc2cc(Br)cc(S(=O)(=O)N3CCN(C(=O)c4ccco4)CC3)c21,,5.01 µM (active)
Cc1ccc(N(Cc2ccccc2)Cc2ccccc2)cc1,-16.6% [at 11.4 µM],
CO[C@@H]1COC(=O)[C@@H](CCSC)NC(=O)C/C=C\[C@@H](C)COC(=O)[C@H](C)NC(=O)C/C=C\[C@H]1C,10% [at 11.4 µM],
CCCc1c(-c2ccc(O)cc2)nn(-c2ccc(O)cc2)c1-c1ccc(O)cc1,19.1%,
COCCn1c(=O)c(-c2ccccc2)nc2cnc(Oc3ccccc3)nc21,,10 µM (active)
CCOc1ccc(-c2nnc3ccc(SCC(=O)NCc4ccco4)nn23)cc1,,11.2 µM (active)
O=C(/C=C/c1ccco1)Nc1ccc(Oc2ccccc2)cc1,,5.01 µM (active)
Cc1c2c(nc3c(C(=O)NC4CCCC4)cnn13)CCCC2,-21.3%,
COC(=O)[C@@]1(Cc2ccc(F)cc2)[C@H]2c3cc(C(=O)N(C)C)n(Cc4ccc(C(F)(F)F)nc4)c3C[C@H]2CN1C(=O)c1ccccc1,,25.1 µM (active)
